Reference: ChEMBL document CHEMBL1157539, “Thousands of chemical starting points for antimalarial lead identification” (Nature, 2010)

Experiments:
Format in all cases: functional
Plasmodium falciparum [1] = experiment: GSK_TCMDC: Inhibition of Plasmodium falciparum 3D7 in whole red blood cells, using parasite LDH activity as an index of growth. Test compounds present at 2uM
Plasmodium falciparum [2] = experiment: GSK_TCMDC: Inhibition of Plasmodium falciparum Dd2 in whole red blood cells, using parasite LDH activity as an index of growth. Test compounds present at 2uM
HepG2 = experiment: GSK_TCMDC: Percent inhibition of human HepG2 cell line. Test compounds present at 10uM.

Row | Compound | Inhibition (Plasmodium falciparum [1]) | Inhibition (Plasmodium falciparum [2]) | Inhibition (HepG2)
1 | Br.CC1(C)NC(N)=NC(=N)N1OCCSc1ccccc1 | 95% | 95% | 68%
2 | O=C(NCCN1CCCCC1)c1ccc(Nc2nccc(Nc3ccc(Oc4ccccc4)cc3)n2)cc1 | 100% | 91% | 58%
3 | CCCCCCn1c(Sc2ccc(C#N)c([N+](=O)[O-])c2)nnc1-c1ccc(Cl)cc1 | 93% | 48% | 23%
4 | CN1CCN(CCCNCc2cccc(-c3ccc(CNCCc4ccccc4)cc3)c2)CC1.O=C(O)C(F)(F)F | 100% | 20% | 36%
5 | Cl.N=C(N)c1ccc2[nH]c(SCc3ccccc3)nc2c1 | 97% | 100% | 0%
6 | Nc1cccc(CNCc2cccc(-c3ccc(-c4nc5cc(C(F)(F)F)ccc5[nH]4)cc3)c2)c1.O=C(O)C(F)(F)F | 100% | 98% | 6%
7 | COc1ccc(NC(=O)[C@H](CC(C)C)Nc2cc(C)nc(NCCOc3ccccc3)n2)cc1.O=C(O)C(F)(F)F | 100% | 65% | 0%
8 | O=C(NC1CCN(Cc2ccccc2)CC1)c1cc(-c2ccncc2)nc2ccc(Cl)cc12 | 97% | 27% | 17%
9 | CNC(=O)NC1=NC(C)(C)N(OCCCOc2cc(Cl)c(Cl)cc2Cl)C(N)=N1 | 97% | 2% | 7%
10 | CCOc1cc(CNCCCCCCNCc2cc(OCC)c(OCC)c3ccccc23)c2ccccc2c1OCC.CS(=O)(=O)O | 100% | 99% | 100%
11 | Nc1cc(-c2ccc(Br)cc2O)nc2ccccc12 | 100% | 50% | 23%
12 | COC(=O)c1ccc2nc(-c3ccc(C(=O)NC4CCN(Cc5ccccc5)CC4)s3)[nH]c2c1 | 99% | 71% | 0%
13 | CC(Cc1ccc(CNC(=O)c2ccc(CC(C)NCCc3cccc(Cl)c3)cc2)cc1)NCCc1cccc(Cl)c1 (configuration not stated) | 99% | 66% | 99%
14 | Cc1cc(NCCC(=O)NCCOc2ccccc2)nc(Nc2ccccc2)n1.O=C(O)C(F)(F)F | 94% | 55% | 26%
15 | COc1ccccc1CCNc1ncc(F)c(N[C@@H](Cc2ccccc2)C(=O)NCCc2ccccc2)n1.O=C(O)C(F)(F)F | 90% | 83% | 7%
16 | O=C(/C=C/c1ccc(Cl)c(Cl)c1)NC1CCN(Cc2cccc(O)c2)CC1.O=C(O)C(F)(F)F | 94% | 0% | 0%
17 | CCC(C)NCCC(c1ccccc1)c1ccccc1O.Cl (configuration not stated) | 97% | 74% | 4%
18 | COc1cc(NCCCNCc2cn(Cc3cc(Br)cc(Br)c3)c3ccccc23)nc2ccccc12 | 100% | 85% | 99%
19 | CCn1c(-c2ccccc2)cc2nnc3ccccc3c21 | 92% | 87% | 34%
20 | CC(C)C[C@H](NC(=O)c1cccc(F)c1)C(=O)N[C@H](/C=N/NC(=O)c1ccccc1)CCc1ccccc1 | 93% | 71% | 0%
21 | CC(ON1C(N)=NC(N)=NC1(C)C)c1ccccc1 (configuration not stated) | 96% | 58% | 65%
22 | O=C(c1cncc(-c2ccccc2)c1)N(Cc1cncn1Cc1ccccc1F)CC1CC1 | 100% | 0% | 0%
23 | COc1cc(NC(=O)Nc2ccnc3ccccc23)cc(OC)c1.Cl | 98% | 34% | 11%
24 | COc1nc2c(N3CCN(CCNCc4ccc5c(n4)NC(=O)CS5)CC3)ccnc2cc1F | 100% | 96% | 18%
25 | CC(C)c1nc(N2CCN(C(=S)NCc3ccccc3)CC2)c(C#N)c2c1COC(C)(C)C2 | 99% | 100% | 0%
26 | OCCc1ccc(Nc2nccc(-c3nnc4ccccn34)n2)cc1 | 93% | 46% | 63%
27 | C=C[C@]1(C)C[C@@H](OC(=O)NC(=O)C2CCN(C(=O)CSc3ccccc3)CC2)[C@]2(C)[C@H](C)CC[C@]3(CCC(=O)[C@H]32)[C@@H](C)[C@@H]1O | 93% | 74% | 0%
28 | O=C(O)C(F)(F)F.Oc1ccc(CCCNc2nc(NCc3cccc4ccccc34)nc(N3CCCNCC3)n2)cc1 | 96% | 62% | 98%
29 | Br.CC1(C)NC(N)=NC(=N)N1OCCCNC(=O)c1ccc(C(=O)NCCCON2C(=N)N=C(N)NC2(C)C)cc1 | 91% | 96% | 0%
